The whole screen tested about 340,000 compounds, of which about 1,000 (0.29%) were called active. Rule as the data show it: inconclusive = inhibition above about 29% without an active follow-up result; inactive = below that. These entries were drawn from the full list. Entries with a potency or affinity are not part of this list.
What follows are compounds tested against Genome polyprotein (Dengue virus type 2 (strain 16681-PDK53)) (UniProt P29991) (assay: flavivirus cap methylation enzyme inhibition – biochemical, confirmation dose response, primary screen (AID 588689)). Conditions: Dengue-2 NS5 methyltransferase capping enzyme assay, at 25 µM, hits give high values.

inhibition, inactive:
CCCOC(=O)CSC1=C(C#N)C(c2ccccc2OC)C(C#N)C(=O)N1 (stereo not given) -15.9%
CNC(=O)CC1C(=O)N(C)C(=S)N1NC(=O)c1ccccc1 (stereo not given) 2.33%
COc1cc(C)ccc1OCCOc1ccccc1Cl -4.77%
COc1cc(CO)cc(Br)c1OCC(=O)O -12.1%
CCc1ccc(N=C2NC(=O)/C(=C/c3ccc(OCC(=O)O)c(OC)c3)S2)cc1 -3.47%
Cc1ccc(S(=O)(=O)NCCC(=O)Nc2nccs2)cc1 -0.76%
Cc1cccc(N(CC(=O)Nc2ccccc2-c2ccccc2)S(=O)(=O)c2ccccc2)c1C 1.45%
CC(C)(C)c1csc(CS(=O)(=O)c2ccccn2)n1 -4.67%
Cc1ccc(NC(=O)c2ccc(S(=O)(=O)Nc3c(C)n(C)n(-c4ccccc4)c3=O)cc2)nc1 -5.09%
O=C(CSc1nnc(-c2ccco2)c(-c2ccco2)n1)c1ccccc1 29.5%
Cc1cccc(NC(=O)CSc2nnc(-c3ccco3)o2)c1C 3.22%
Cc1ccc(NC(=O)CSc2nnc(-c3ccco3)c(-c3ccco3)n2)cc1 14.3%
CSc1nnc(-c2ccccc2)c(-c2ccccc2)n1 -5.41%
Cc1ccccc1NC(=O)CSc1n[nH]c(-c2ccco2)n1 0.76%
Cc1cccc(NC(=O)CSc2nnc(-c3ccco3)c(-c3ccco3)n2)c1 25.8%
COc1cccc(NC(=O)c2ccc3c(O)c(S(=O)(=O)c4ccccc4)c(=O)[nH]c3c2)c1 4.09%
CCCCn1c(N)c(N(CC(C)C)C(=O)CC2CCCCC2)c(=O)[nH]c1=O -11.5%
C[C@@H]1CC2[C@@H]3CC[C@H]4CC(=O)CC[C@]4(C)C3=CC[C@]2(C)[C@@]1(O)C(=O)CO (stereo not given in full) -1.96%
CC1=C(C(=O)Nc2cccc(C(=O)NC(C)c3ccccc3)c2)SCCO1 (stereo not given) -4.13%
CCOc1cc(C=O)cc(Cl)c1OCC(N)=O -2.73%
CCOc1cc(C(=O)O)cc(Cl)c1OCC#N -2.72%
O=c1[nH]c2ccc(S(=O)(=O)N3CCN(Cc4ccccc4)CC3)cc2[nH]c1=O -2.74%
CC(=O)Nc1ccc(-c2csc(NC(=O)C3CCN(S(=O)(=O)c4cccs4)CC3)n2)cc1 -5.78%
Cc1ccc(N2C(=O)c3ccc(C(=O)O)cc3C2=O)cc1C 9.14%
Cc1ccc(N2C(=O)c3ccccc3C2=O)cc1C -5.39%

From PubChem BioAssay AID588689 (Southern Research Specialized Biocontainment Screening …, 2011)
